What all share (assay): DAPPL (digital affinity profiling via proximity ligation, sequencing); 10 mM Tris-HCl pH 7.5, 50 mM NaCl, 1 mM DTT, 4% glycerol, room temperature, 30 min; GST-TFs on glutathione beads, 16-mer random dsDNA library, 0.1% formaldehyde crosslink after washing; high values mean tight binding
The target in test [1] is T1, FLI1 (Homo sapiens, UniProt Q01543 1-452).
T1 sequence: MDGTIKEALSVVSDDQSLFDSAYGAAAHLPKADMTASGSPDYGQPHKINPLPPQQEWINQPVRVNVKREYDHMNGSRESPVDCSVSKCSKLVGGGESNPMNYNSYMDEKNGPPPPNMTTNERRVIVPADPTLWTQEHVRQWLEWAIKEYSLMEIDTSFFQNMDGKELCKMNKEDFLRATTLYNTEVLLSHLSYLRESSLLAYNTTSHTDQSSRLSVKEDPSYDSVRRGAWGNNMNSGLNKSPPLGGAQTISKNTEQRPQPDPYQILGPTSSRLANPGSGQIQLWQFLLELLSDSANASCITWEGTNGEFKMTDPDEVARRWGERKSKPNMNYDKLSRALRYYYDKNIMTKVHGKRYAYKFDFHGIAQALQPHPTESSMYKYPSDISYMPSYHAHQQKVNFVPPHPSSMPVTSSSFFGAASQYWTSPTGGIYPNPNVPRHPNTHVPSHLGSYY
The settings on record: protein: recombinant; tags: N-terminal GST; dsDNA, one strand shown. The procedure, abridged:
(§1)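 Sequencing on an Illumina NextSeq500 followed washing, crosslinking with 0.1% formaldehyde, proximity ligation (BsaI/T4 ligase, 1 h, 37 °C) and PCR amplification of pools that had been incubated for 30 min at room temperature with 200 nmole of a random double-stranded 16-mer DNA library in Tris/NaCl/DTT/glycerol buffer. Each pool held DNA-barcoded human transcription factors, expressed in yeast as GST fusions and captured on glutathione beads, plus a tag-only sample. Binding signal is a hexamer's read frequency for a factor divided by its frequency in the tag-only sample.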

Test [2] has as its target T2, ELK1 (Homo sapiens, UniProt P19419 1-428).
T2 sequence: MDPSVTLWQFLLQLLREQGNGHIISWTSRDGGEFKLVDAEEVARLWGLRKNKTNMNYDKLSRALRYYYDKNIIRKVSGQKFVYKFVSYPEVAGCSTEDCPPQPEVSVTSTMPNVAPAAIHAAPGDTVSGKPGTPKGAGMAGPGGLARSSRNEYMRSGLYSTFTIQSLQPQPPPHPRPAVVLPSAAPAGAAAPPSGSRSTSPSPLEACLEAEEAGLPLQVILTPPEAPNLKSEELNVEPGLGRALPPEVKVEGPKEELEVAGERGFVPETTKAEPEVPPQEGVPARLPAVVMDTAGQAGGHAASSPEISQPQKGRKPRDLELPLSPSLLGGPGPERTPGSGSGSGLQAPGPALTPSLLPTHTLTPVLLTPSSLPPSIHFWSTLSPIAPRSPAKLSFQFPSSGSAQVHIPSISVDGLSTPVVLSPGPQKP
The following applies: protein: recombinant; tags: N-terminal GST; dsDNA, one strand shown. The procedure, abridged:
as §1

Test [3] has as its target T3, GABPA (Homo sapiens, UniProt Q06546 1-454).
T3 sequence: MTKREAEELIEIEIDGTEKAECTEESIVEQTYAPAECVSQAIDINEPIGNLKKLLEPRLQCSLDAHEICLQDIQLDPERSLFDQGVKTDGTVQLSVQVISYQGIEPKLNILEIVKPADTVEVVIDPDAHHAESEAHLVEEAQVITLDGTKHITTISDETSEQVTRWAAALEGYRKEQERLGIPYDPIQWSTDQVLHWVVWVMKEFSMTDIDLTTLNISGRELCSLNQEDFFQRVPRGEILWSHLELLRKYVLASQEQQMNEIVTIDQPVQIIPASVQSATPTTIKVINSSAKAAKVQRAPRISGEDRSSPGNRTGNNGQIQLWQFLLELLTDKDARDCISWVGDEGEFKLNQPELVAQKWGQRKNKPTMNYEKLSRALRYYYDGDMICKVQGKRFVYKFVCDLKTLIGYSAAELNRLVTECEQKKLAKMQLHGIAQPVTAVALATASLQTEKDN
The following applies: protein: recombinant; tags: N-terminal GST; dsDNA, one strand shown. The procedure, abridged: as §1

Test [4] deals with T4, ERG (Homo sapiens, UniProt P11308 1-479).
T4 sequence: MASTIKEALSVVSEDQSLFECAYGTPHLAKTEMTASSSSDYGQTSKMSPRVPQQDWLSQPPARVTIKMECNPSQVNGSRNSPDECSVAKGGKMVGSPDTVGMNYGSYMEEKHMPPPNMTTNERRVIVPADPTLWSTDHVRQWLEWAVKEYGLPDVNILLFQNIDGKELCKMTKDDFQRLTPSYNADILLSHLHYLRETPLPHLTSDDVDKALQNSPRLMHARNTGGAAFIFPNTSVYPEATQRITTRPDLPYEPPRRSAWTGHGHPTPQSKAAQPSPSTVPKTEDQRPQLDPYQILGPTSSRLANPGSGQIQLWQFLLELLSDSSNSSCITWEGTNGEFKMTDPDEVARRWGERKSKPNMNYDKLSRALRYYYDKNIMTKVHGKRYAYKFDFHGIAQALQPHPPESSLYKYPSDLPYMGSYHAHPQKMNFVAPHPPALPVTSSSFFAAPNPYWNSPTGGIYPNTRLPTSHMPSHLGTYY
The following applies: protein: recombinant; tags: N-terminal GST; dsDNA, one strand shown. In short, it runs like this:
as §1

Test [5] deals with ELF1 (Homo sapiens, UniProt P32519 1-619). The following applies: protein: recombinant; tags: N-terminal GST; dsDNA, one strand shown. The procedure, abridged:
as §1

The target in test [6] is T5, EHF (Homo sapiens, UniProt Q9NZC4 1-300).
T5 sequence: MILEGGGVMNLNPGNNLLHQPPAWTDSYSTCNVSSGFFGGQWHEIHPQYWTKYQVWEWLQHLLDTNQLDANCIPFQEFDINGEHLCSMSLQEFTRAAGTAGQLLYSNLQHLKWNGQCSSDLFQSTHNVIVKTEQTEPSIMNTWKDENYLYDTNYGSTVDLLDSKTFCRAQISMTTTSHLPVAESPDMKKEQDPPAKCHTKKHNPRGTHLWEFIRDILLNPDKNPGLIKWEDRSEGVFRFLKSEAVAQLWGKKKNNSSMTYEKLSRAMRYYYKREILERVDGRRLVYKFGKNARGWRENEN
The following applies: protein: recombinant; tags: N-terminal GST; dsDNA, one strand shown. In short, it runs like this:
as §1

Test [7] concerns the target SPI1 (Homo sapiens, UniProt P17947 1-270). The settings on record: protein: recombinant; tags: N-terminal GST; dsDNA, one strand shown. In short, it runs like this: as §1
Test [8] has as its target SPIB (Homo sapiens, UniProt Q01892 1-262). The settings on record: protein: recombinant; tags: N-terminal GST; dsDNA, one strand shown. The procedure, abridged: as §1
The target of test [9] is T6, ELK3 (Homo sapiens, UniProt P41970 1-407).
T6 sequence: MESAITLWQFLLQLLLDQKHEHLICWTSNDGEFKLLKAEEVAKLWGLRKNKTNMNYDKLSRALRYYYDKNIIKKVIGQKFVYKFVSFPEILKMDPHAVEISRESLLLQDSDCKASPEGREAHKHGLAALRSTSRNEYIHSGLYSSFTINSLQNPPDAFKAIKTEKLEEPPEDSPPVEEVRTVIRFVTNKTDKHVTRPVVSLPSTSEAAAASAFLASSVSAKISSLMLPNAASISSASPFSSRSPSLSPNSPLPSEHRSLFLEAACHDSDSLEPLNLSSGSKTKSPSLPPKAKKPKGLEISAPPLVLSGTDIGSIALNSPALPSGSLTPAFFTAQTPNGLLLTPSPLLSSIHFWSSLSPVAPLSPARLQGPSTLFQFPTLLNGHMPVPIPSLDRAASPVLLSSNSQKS
The settings on record: protein: recombinant; tags: N-terminal GST; dsDNA, one strand shown. In short, it runs like this:
as §1

Test [10] deals with T7, FEV (Homo sapiens, UniProt Q99581 1-238).
T7 sequence: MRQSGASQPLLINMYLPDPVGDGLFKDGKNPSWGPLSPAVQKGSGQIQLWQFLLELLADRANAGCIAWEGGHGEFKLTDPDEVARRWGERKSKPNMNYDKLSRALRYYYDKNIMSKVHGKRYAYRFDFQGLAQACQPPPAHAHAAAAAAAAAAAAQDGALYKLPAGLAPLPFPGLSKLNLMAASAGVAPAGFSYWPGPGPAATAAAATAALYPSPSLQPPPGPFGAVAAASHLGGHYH
The following applies: protein: recombinant; tags: N-terminal GST; dsDNA, one strand shown. The procedure, abridged:
as §1

The target in test [11] is ETV5 (Homo sapiens, UniProt P41161 1-510). The settings on record: protein: recombinant; tags: N-terminal GST; dsDNA, one strand shown. In short, it runs like this:
as §1

Test [12] deals with HSF1 (Homo sapiens, UniProt Q00613 1-529). The following applies: protein: recombinant; tags: N-terminal GST; chain copies: 3; dsDNA, one strand shown. In short, it runs like this: as §1
Test [13] has as its target T8, SPIC (Homo sapiens, UniProt Q8N5J4 1-248).
T8 sequence: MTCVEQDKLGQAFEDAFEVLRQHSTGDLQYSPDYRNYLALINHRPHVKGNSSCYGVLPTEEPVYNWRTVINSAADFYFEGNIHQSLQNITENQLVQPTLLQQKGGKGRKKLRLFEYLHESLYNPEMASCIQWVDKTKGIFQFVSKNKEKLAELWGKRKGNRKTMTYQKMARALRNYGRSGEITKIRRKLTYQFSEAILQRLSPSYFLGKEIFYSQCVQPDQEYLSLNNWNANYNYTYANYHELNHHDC
The settings on record: protein: recombinant; tags: N-terminal GST; dsDNA, one strand shown. The procedure, abridged: as §1

The target in test [14] is ELF4 (Homo sapiens, UniProt Q99607 1-663). The settings on record: protein: recombinant; tags: N-terminal GST; dsDNA, one strand shown. In short, it runs like this: as §1
Test [15] addresses T9, ELK4 (Homo sapiens, UniProt P28324-2 1-405).
T9 sequence: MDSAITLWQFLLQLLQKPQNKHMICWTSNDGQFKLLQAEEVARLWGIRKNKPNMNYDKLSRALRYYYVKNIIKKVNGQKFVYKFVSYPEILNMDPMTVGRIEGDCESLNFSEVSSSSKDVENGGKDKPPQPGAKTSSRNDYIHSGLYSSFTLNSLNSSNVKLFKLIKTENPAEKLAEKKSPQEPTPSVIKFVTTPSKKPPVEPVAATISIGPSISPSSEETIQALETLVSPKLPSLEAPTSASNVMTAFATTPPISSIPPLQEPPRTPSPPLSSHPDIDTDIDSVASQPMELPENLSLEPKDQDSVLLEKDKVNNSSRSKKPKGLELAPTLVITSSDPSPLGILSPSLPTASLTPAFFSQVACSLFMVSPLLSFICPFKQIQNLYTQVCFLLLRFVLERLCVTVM
The following applies: protein: recombinant; tags: N-terminal GST; dsDNA, one strand shown. In short, it runs like this:
as §1

Test [16] concerns the target T10, ETV2 (Homo sapiens, UniProt O00321 1-342).
T10 sequence: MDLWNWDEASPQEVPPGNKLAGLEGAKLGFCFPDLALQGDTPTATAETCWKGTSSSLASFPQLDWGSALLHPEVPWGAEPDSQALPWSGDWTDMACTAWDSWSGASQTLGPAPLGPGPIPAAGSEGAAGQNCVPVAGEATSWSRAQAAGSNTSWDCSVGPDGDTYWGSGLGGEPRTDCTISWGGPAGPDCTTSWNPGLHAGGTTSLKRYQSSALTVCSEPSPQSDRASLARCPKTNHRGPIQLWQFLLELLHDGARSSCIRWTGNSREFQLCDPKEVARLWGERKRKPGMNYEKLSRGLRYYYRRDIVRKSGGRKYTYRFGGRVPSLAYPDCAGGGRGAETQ
The following applies: protein: recombinant; tags: N-terminal GST; dsDNA, one strand shown. In short, it runs like this:
as §1

Test [17] deals with T11, ELF3 (Homo sapiens, UniProt P78545 1-371).
T11 sequence: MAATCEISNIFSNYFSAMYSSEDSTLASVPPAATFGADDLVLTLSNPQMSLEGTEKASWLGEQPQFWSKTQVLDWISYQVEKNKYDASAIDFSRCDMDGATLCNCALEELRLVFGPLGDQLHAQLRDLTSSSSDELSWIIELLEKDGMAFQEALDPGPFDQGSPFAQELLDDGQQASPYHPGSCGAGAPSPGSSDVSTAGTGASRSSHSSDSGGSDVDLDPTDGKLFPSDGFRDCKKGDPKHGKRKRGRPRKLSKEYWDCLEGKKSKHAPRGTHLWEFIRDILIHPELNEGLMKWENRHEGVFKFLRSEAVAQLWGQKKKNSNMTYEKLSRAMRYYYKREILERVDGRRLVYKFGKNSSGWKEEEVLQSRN
The settings on record: protein: recombinant; tags: N-terminal GST; dsDNA, one strand shown. The procedure, abridged:
as §1

Test [18] concerns the target ETV1 (Homo sapiens, UniProt P50549 1-477). The settings on record: protein: recombinant; tags: N-terminal GST; dsDNA, one strand shown. The procedure, abridged: as §1

Chain of ELF4 (Q99607 whole entry): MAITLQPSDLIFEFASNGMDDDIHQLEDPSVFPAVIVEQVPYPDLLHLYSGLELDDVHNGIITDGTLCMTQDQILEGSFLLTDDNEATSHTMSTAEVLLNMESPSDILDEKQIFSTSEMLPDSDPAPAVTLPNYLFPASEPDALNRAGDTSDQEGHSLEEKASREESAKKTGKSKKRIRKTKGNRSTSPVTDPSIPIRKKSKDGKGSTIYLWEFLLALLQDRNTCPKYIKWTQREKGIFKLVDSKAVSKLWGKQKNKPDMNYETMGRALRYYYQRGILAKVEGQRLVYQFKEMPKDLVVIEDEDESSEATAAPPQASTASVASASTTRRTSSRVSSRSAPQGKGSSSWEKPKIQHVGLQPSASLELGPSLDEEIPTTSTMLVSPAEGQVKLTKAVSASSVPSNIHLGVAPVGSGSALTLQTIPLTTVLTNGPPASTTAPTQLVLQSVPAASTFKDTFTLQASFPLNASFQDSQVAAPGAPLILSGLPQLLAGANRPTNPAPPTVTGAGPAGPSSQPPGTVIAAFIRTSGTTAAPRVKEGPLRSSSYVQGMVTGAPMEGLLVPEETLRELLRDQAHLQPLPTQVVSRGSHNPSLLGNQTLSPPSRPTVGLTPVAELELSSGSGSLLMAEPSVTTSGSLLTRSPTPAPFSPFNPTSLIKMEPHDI
Chain of ETV1 (P50549 whole entry): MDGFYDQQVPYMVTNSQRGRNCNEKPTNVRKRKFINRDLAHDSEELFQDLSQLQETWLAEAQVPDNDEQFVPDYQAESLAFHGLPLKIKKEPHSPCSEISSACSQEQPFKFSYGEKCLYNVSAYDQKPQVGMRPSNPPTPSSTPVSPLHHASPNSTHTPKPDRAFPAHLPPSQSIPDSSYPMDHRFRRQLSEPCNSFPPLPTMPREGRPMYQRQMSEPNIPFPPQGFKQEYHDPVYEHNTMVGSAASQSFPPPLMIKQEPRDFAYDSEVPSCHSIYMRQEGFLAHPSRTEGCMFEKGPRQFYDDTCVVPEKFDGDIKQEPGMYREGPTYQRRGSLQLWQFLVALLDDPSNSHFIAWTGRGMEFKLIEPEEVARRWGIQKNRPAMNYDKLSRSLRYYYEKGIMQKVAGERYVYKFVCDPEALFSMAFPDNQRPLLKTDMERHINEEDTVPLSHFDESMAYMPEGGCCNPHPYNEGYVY
Chain of SPIB (Q01892 whole entry): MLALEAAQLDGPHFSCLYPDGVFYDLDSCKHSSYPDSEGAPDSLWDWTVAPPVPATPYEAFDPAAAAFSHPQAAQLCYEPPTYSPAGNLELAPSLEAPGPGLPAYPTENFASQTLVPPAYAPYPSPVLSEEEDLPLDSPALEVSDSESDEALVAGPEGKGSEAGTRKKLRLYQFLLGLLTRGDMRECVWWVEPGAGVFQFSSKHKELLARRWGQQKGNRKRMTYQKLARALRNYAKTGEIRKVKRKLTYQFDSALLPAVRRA
Chain of HSF1 (Q00613 whole entry): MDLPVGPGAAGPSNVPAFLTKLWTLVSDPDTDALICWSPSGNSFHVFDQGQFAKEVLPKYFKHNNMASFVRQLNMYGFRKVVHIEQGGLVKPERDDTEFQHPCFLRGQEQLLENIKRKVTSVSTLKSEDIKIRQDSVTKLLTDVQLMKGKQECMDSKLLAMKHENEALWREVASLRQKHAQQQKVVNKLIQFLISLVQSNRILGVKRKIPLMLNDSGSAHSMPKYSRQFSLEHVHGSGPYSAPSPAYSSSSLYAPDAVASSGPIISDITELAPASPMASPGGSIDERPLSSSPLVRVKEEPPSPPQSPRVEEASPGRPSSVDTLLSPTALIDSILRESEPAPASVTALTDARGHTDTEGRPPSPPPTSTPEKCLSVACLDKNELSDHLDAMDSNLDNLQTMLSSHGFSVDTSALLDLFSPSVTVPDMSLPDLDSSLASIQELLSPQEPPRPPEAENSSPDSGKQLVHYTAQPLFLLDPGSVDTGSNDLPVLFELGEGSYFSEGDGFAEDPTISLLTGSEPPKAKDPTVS
Chain of ELF1 (P32519 whole entry): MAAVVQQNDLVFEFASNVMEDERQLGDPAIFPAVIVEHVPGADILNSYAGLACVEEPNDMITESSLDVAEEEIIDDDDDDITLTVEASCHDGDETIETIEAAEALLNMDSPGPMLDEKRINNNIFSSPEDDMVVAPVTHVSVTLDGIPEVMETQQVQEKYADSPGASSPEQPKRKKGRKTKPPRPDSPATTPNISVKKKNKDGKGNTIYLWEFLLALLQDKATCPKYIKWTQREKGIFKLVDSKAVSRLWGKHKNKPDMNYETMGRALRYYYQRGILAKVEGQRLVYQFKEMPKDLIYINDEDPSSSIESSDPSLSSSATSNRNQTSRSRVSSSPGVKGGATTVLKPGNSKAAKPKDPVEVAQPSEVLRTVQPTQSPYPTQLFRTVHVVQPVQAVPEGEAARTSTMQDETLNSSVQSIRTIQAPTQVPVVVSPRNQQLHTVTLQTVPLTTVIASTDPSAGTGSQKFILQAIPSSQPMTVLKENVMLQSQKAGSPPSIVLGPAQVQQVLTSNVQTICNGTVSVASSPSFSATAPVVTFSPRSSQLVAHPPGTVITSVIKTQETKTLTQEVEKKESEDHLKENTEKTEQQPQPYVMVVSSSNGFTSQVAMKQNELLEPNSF
Chain of ETV5 (P41161 whole entry): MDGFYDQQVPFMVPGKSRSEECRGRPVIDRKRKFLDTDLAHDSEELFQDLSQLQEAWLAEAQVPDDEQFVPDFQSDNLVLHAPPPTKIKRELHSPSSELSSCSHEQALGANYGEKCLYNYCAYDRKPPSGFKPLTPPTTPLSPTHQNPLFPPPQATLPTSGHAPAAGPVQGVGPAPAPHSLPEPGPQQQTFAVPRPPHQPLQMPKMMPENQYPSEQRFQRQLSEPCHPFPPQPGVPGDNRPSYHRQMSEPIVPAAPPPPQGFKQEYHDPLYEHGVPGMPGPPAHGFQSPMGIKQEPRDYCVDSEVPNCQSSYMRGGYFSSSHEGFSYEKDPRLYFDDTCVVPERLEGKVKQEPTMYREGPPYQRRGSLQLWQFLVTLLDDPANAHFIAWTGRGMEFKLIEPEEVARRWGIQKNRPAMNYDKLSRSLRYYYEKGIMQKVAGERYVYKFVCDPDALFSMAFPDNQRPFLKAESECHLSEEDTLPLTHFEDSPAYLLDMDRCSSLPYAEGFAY

For the sequence CTTGTC, the binding signal in test [1] was 1.17 fold enrichment (6-mer frequency, TF over GST control); in test [2], 1.33 fold enrichment (6-mer frequency, TF over GST control); in [3], 1.32 fold enrichment (6-mer frequency, TF over GST control); in [4], 1.19 fold enrichment (6-mer frequency, TF over GST control); in [5], 1.22 fold enrichment (6-mer frequency, TF over GST control); in [6], 1.19 fold enrichment (6-mer frequency, TF over GST control). Besides, the binding signal in [7] is 1.35 fold enrichment (6-mer frequency, TF over GST control); in [8], 1.23 fold enrichment (6-mer frequency, TF over GST control); in [9], 1.34 fold enrichment (6-mer frequency, TF over GST control); in test [10], 1.23 fold enrichment (6-mer frequency, TF over GST control); in test [11], 1.34 fold enrichment (6-mer frequency, TF over GST control); in test [12] it was 1.07 fold enrichment (6-mer frequency, TF over GST control). The binding signal in test [13] was 1.14 fold enrichment (6-mer frequency, TF over GST control); in [14], 1.41 fold enrichment (6-mer frequency, TF over GST control); in [15], 1.33 fold enrichment (6-mer frequency, TF over GST control); in test [16] it was 1.08 fold enrichment (6-mer frequency, TF over GST control); in test [17] it was 1.32 fold enrichment (6-mer frequency, TF over GST control); in [18], 1.27 fold enrichment (6-mer frequency, TF over GST control).

For the origin of these results see PMC7862700, “An all-to-all approach to the identification of sequence-specific readers for epigenetic DNA modifications on cytosine”.
